HTR5A ag ctr – activates human HTR5A in OPRM1-OPRD1 agonist counter-screen. P47898. HTR5A agonist assay, luminescence, cell-based. activation, % at 9.3 µM. actives 0.61% (n = 340,000); in the data active = activation mostly above about 9.5%, no sharp cut-off; inactive = mostly below about 7.6%;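 also: 0% = cells with vehicle only and 100% = reference agonist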
Target sequence (P47898 whole entry, looked up): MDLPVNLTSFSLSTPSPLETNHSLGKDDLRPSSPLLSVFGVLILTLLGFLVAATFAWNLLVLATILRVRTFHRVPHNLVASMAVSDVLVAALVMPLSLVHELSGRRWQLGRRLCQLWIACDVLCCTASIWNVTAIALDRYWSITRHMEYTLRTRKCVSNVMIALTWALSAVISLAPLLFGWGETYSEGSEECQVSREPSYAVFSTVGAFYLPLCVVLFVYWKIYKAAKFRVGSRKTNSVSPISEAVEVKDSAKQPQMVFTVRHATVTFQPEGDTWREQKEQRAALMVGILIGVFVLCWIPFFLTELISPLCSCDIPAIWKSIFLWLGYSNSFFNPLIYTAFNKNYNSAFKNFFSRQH
MOR-DOR ag – OPRM1-OPRD1 heterodimerization agonism; cells, luminescence; activation, % at 9.3 µM; actives 0.3% (n = 340,000); AID 504326;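 also: 0% = vehicle-treated cells and 100% = reference agonist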
HTR2A ag – activates the mouse 5-HT2A serotonin receptor; P35363; CHO-K1 mHTR2A beta-arrestin complementation, luminescence; percent of 30 µM serotonin response; activation, % at 7.6 µM; actives 0.66% (n = 360,000);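 active = activation above a run cutoff, the mean activation of all tested compounds plus 3 SD, cut at about 14% in these data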;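 also: 0% = plate median of compound wells and 100% = 30 µM serotonin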
OPRM1-OPRD1 inv – mu-delta opioid heterodimer inverse agonism; P35372+P41143; cell-based MOR-DOR heterodimer luminescence; inhibition, % at 9.3 µM; actives 0.21% (n = 340,000); AID 504357; in the data active = inhibition above about 22%, passing the limit was not always enough;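 also: 0% = cells with DMSO and 100% = wells without cells with DMSO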
HTR5A inv ctr – HTR5A inverse agonism, opioid heterodimer counter-screen. P47898. HTR5A cell line, luminescence. inhibition, % at 9.3 µM. actives 0.083% (n = 340,000); in the data active = inhibition mostly above about 23%, no sharp cut-off; inactive = mostly below about 18%;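 also: 0% = cells with DMSO and 100% = no-cell wells with DMSO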
OPRM1-D1 ag cf – OPRM1-OPRD1 heterodimer agonism, confirmation | activation, % at 9.3 µM | actives 45% (n = 830) | cells, MOR-DOR heterodimerization, luminescence complementation | shares compounds with MOR-DOR ag;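 also: 0% = vehicle-treated cells and 100% = reference agonist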
HTR5A ag ctr2 – HTR5A agonism, opioid heterodimer counter-screen | actives 8% (n = 830) | HTR5A agonist counterscreen, cell luminescence | AID 504905 | shares compounds with MOR-DOR ag | activation, % at 9.3 µM; in the data active = activation above about 17%;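 also: 0% = vehicle-treated cells and 100% = reference agonist response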
Active calls of the source: *. Rows were chosen to be rich in hits. Some 1.6% of all compounds tested hit in one or more screens of this group. Rule as the data show it, unless noted: active = activation above about 18%; inactive = the rest.

COc1ccccc1N1CCN(C(=O)c2sc3nc(C)nc(N4CCN(c5ccccn5)CC4)c3c2C)CC1 was read as HTR5A ag ctr 16, MOR-DOR ag 109*, HTR2A ag 0, OPRM1-OPRD1 inv inactive, HTR5A inv ctr -42, OPRM1-D1 ag cf 134* and HTR5A ag ctr2 -3.
For S=c1[nH]nc(C2CC2)n1Cc1ccccc1 the results were HTR5A ag ctr 2, MOR-DOR ag -1, HTR2A ag 0, OPRM1-OPRD1 inv 3 and HTR5A inv ctr -5.
COC(=O)CCCNC(=O)c1ccc(OC2CCN(CCc3ccccc3)CC2)cc1 was read as HTR5A ag ctr -2, MOR-DOR ag 38*, HTR2A ag -5, OPRM1-OPRD1 inv -260, HTR5A inv ctr 2, OPRM1-D1 ag cf 35* and HTR5A ag ctr2 -1.
`CC(CCc1ccccc1)NC(=O)c1ccc(NC(=O)c2ccccc2)cc1` (stereo not drawn) gave HTR5A ag ctr 2, MOR-DOR ag 26*, HTR2A ag 1, OPRM1-OPRD1 inv -181, HTR5A inv ctr -4, OPRM1-D1 ag cf 7 and HTR5A ag ctr2 2.
`Cc1cc(N2CCN(C)CC2)ccc1NC(=O)c1ccc(-c2ccc(Cl)cc2)o1` gave HTR5A ag ctr 2, MOR-DOR ag 26*, HTR2A ag -13, OPRM1-OPRD1 inv -136, HTR5A inv ctr -5, OPRM1-D1 ag cf 44* and HTR5A ag ctr2 1.
O=C(COC(=O)C1CC(O)CN1S(=O)(=O)c1ccc(Cl)cc1)c1ccccc1 (stereo not drawn) was read as HTR5A ag ctr 6, MOR-DOR ag -3, HTR2A ag -2, OPRM1-OPRD1 inv 14 and HTR5A inv ctr -22.
CC1CC1C(=O)N(C)CC(=O)Nc1cccc(F)c1 (stereo not drawn) was read as HTR5A ag ctr -4, MOR-DOR ag -1, HTR2A ag -8, OPRM1-OPRD1 inv 5 and HTR5A inv ctr 10.
Screening O=C(CNc1ccc2ccccc2c1)N/N=C/c1ccc([N+](=O)[O-])o1 returned HTR5A ag ctr 9.3*, MOR-DOR ag 38*, HTR2A ag 4, OPRM1-OPRD1 inv -186, HTR5A inv ctr -22, OPRM1-D1 ag cf 6 and HTR5A ag ctr2 7.
Cn1cnnc1SCC(=O)Nc1sc2c(c1C(N)=O)CCC2 was read as HTR5A ag ctr 1, MOR-DOR ag -3, HTR2A ag 0, OPRM1-OPRD1 inv 15 and HTR5A inv ctr -5.
`Cc1ccc2nc(-c3ccc(SCC(=O)Nc4nnc(C)s4)nc3)[nH]c2c1` gave HTR5A ag ctr 12, MOR-DOR ag 24*, HTR2A ag 4, OPRM1-OPRD1 inv -145, HTR5A inv ctr -31, OPRM1-D1 ag cf 0 and HTR5A ag ctr2 0.
For COc1ccccc1NS(=O)(=O)c1cccc(C(=O)NC2CCN(Cc3ccccc3)CC2)c1 the results were HTR5A ag ctr 0, MOR-DOR ag 20*, HTR2A ag -14, OPRM1-OPRD1 inv -107, HTR5A inv ctr -1, OPRM1-D1 ag cf -4 and HTR5A ag ctr2 -3.
`COc1cccc(OCc2cc(C(=O)NCC3CCCCC3)no2)c1` gave HTR5A ag ctr -4, MOR-DOR ag -1, HTR2A ag -6, OPRM1-OPRD1 inv 7 and HTR5A inv ctr 17.
For COC(=O)CNc1nc(-c2cccnc2)nc2ccccc12 the results were HTR5A ag ctr 1, MOR-DOR ag -2, HTR2A ag 1, OPRM1-OPRD1 inv 9 and HTR5A inv ctr -27.
`CCN(CC)CCNC(=O)c1ccc(NC(=O)c2ccc(S(=O)(=O)N3CCCC3)cc2)cc1` gave HTR5A ag ctr 2, MOR-DOR ag 0, HTR2A ag -4, OPRM1-OPRD1 inv 2 and HTR5A inv ctr -7.
`Cc1cccc(C(=O)Nc2ccc(S(=O)(=O)N3CCOCC3)cc2)c1[N+](=O)[O-]` gave HTR5A ag ctr 2, MOR-DOR ag -2, HTR2A ag -3, OPRM1-OPRD1 inv 9 and HTR5A inv ctr -9.
Screening O=C1C(Cc2ccccc2)Nc2ncnc(N3CCOCC3)c2N1Cc1ccc(Cl)cc1 (stereo not drawn) returned HTR5A ag ctr -3, MOR-DOR ag -5, HTR2A ag 1, OPRM1-OPRD1 inv 28 and HTR5A inv ctr 15.

Source: PubChem
